{
  "source": "PubChem BioAssay AID1835",
  "about": "(Johns Hopkins Ion Channel Center, 2009)",
  "note": "Among all 2,400 compounds or so, about 750 (31%) were called active. The list shows a part of the results. Values without a mark were called inactive.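 Rule for the calls: active = median signal gain over dofetilide-blocked control wells reaching their mean plus 3 SD, so readout 1 at least 0; inactive = the rest.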",
  "data": [
    {"biological_target": "Voltage-gated inwardly rectifying potassium channel KCNH2 (Homo sapiens) (UniProt Q12809)", "sequence (Q12809 whole entry, looked up)": "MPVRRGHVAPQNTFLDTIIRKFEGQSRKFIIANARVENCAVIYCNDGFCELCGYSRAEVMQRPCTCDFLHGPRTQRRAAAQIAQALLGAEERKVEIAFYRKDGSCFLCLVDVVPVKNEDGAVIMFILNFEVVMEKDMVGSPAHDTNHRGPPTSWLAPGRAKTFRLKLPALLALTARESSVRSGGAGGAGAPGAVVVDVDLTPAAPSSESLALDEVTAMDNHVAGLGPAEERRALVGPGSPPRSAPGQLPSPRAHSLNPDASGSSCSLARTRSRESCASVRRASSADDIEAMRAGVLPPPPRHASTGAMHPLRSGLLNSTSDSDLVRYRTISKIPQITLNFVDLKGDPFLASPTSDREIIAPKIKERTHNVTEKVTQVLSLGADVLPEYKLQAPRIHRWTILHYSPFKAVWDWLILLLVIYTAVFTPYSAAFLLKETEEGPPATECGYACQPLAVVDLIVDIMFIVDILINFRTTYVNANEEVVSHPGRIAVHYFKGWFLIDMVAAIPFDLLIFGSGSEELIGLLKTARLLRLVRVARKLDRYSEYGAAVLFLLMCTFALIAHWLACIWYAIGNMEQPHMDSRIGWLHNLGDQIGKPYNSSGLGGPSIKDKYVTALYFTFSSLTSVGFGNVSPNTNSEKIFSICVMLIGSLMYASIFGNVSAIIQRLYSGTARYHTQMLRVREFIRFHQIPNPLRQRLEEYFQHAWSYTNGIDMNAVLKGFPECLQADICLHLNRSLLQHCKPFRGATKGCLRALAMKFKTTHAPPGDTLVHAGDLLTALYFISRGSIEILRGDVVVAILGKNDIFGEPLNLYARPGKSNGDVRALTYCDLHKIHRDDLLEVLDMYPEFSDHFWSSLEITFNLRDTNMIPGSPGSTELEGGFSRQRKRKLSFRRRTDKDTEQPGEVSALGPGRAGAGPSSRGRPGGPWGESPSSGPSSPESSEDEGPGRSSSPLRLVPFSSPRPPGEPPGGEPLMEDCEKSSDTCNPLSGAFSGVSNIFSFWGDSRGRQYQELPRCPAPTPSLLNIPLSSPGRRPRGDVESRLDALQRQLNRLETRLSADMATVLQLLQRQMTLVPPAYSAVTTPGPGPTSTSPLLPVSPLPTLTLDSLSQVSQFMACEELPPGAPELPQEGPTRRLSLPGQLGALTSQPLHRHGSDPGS", "experiment": "modulators restoring hERG flux under dofetilide – cell-based, thallium flux, duplicate retest, dofetilide IC70, confirmation (AID 1835)", "details": "hERG cell line, FluxOR thallium flux, dofetilide-blocked; at 10 µM; active compounds read high", "values": [
      {"molecule": "CC/C(=N\\NC(=S)Nc1cccc(C)c1)c1ccccc1", "activity increase over dofetilide control, less the hit threshold": "-1%"},
      {"molecule": "CCOc1ccc2nc(/N=C/c3c(C)[nH]n(-c4ccc(C)cc4)c3=O)sc2c1", "activity increase over dofetilide control, less the hit threshold": "38% (active)"},
      {"molecule": "Cc1ccc(-n2c(=O)c3cc4c(=O)n(-c5ccc(C)c(C)c5)c(=O)c4c(C(=O)c4ccc(C(=O)O)cc4)c3c2=O)cc1C", "activity increase over dofetilide control, less the hit threshold": "-8%"},
      {"molecule": "CNC(=O)CSc1nnc(-c2ccco2)n1-c1ccccc1", "activity increase over dofetilide control, less the hit threshold": "-14%"},
      {"molecule": "O=C(COC(=O)c1cnccn1)c1ccc(Cl)cc1", "activity increase over dofetilide control, less the hit threshold": "-9%"},
      {"molecule": "CCOC(=O)NC(=S)Nc1ccc(C(C)(C)C)cc1", "activity increase over dofetilide control, less the hit threshold": "3% (active)"},
      {"molecule": "COC(=O)c1sc(NC(=S)NC(=O)c2ccc(C)cc2)nc1C", "activity increase over dofetilide control, less the hit threshold": "-3%"},
      {"molecule": "C=C(C)CNC(=S)NN=C1c2ccccc2-c2ccccc21", "activity increase over dofetilide control, less the hit threshold": "15% (active)"},
      {"molecule": "COc1ccc(C(CC(=O)O)NC(=O)C(c2ccccc2)c2ccccc2)cc1", "note": "(centres undefined)", "activity increase over dofetilide control, less the hit threshold": "-10%"},
      {"molecule": "CC1CCc2c(sc3[nH]c(=S)n(C)c(=O)c23)C1", "note": "(centres undefined)", "activity increase over dofetilide control, less the hit threshold": "82% (active)"},
      {"molecule": "Cc1ccc(C(C)NC(=O)c2cccs2)cc1C", "note": "(centres undefined)", "activity increase over dofetilide control, less the hit threshold": "-21%"},
      {"molecule": "COc1ccc(C(=O)NNC(=O)C(=O)NC2CCCCC2)cc1", "activity increase over dofetilide control, less the hit threshold": "5% (active)"},
      {"molecule": "O=C(CCc1ccccc1)Nc1nccs1", "activity increase over dofetilide control, less the hit threshold": "-12%"},
      {"molecule": "COc1ccc(NC(=S)NC(=O)c2ccc(Br)o2)cc1", "activity increase over dofetilide control, less the hit threshold": "13% (active)"},
      {"molecule": "Cc1ccc(S(=O)(=O)N2C(=O)/C(=C3\\SC(=S)NC3=O)c3ccccc32)cc1", "activity increase over dofetilide control, less the hit threshold": "-6%"},
      {"molecule": "Cc1ccc(-c2nc3ccccc3c(=O)n2O)cc1", "activity increase over dofetilide control, less the hit threshold": "14% (active)"},
      {"molecule": "CC(=O)c1c(NC(=O)c2ccccc2)[nH]c(-c2ccccc2)nc1=S", "activity increase over dofetilide control, less the hit threshold": "24% (active)"},
      {"molecule": "Cc1ccc(-n2ncc3c2CCCC3NC(=O)c2csnn2)cc1C", "note": "(centres undefined)", "activity increase over dofetilide control, less the hit threshold": "21% (active)"},
      {"molecule": "Fc1ccc2nc(Nc3nc4c(F)cc(F)cc4s3)sc2c1", "activity increase over dofetilide control, less the hit threshold": "4% (active)"},
      {"molecule": "Cc1nc(Oc2ccc(Cl)cc2)c2oc3ccccc3c2n1", "activity increase over dofetilide control, less the hit threshold": "-9%"},
      {"molecule": "CO/N=C(\\CCC(=O)O)c1cccs1", "activity increase over dofetilide control, less the hit threshold": "-20%"},
      {"molecule": "C=CCNC(=S)NC(=O)c1ccc(C)c(Br)c1", "activity increase over dofetilide control, less the hit threshold": "-8%"},
      {"molecule": "O=C(Nc1ccc(-c2csc(Nc3cccc(C(F)(F)F)c3)n2)cc1)c1ccccc1", "activity increase over dofetilide control, less the hit threshold": "-25%"},
      {"molecule": "COc1ccc(N(CC(=O)NCc2cccnc2)S(=O)(=O)c2ccccc2[N+](=O)[O-])c(OC)c1", "activity increase over dofetilide control, less the hit threshold": "-3%"},
      {"molecule": "O=c1c(-c2ccccc2)[n+]([O-])c2ccccc2n1O", "activity increase over dofetilide control, less the hit threshold": "-10%"},
      {"molecule": "Cc1c(C)c2ccc(OCC(=O)N[C@@H](Cc3ccccc3)C(=O)O)cc2oc1=O", "activity increase over dofetilide control, less the hit threshold": "2% (active)"},
      {"molecule": "C=CCNC(=S)Nc1nc2c(cc1C(=O)OCC)CCCC2", "activity increase over dofetilide control, less the hit threshold": "-4%"},
      {"molecule": "O=C(NCc1ccco1)c1ccc(OCC2CCCO2)cc1", "note": "(centres undefined)", "activity increase over dofetilide control, less the hit threshold": "-22%"},
      {"molecule": "CCCOc1ccc(C(=O)NNC(=S)NC(=O)c2ccco2)cc1", "activity increase over dofetilide control, less the hit threshold": "-41%"},
      {"molecule": "CCCCOC(=O)Nc1nnc(C(C)C)s1", "activity increase over dofetilide control, less the hit threshold": "-14%"},
      {"molecule": "Cc1ccc(C(=O)NC(=S)N(C)C2CCCCC2)cc1", "activity increase over dofetilide control, less the hit threshold": "27% (active)"},
      {"molecule": "COc1cccc(C(=O)NNC(=O)C(=O)Nc2cccc3ccccc23)c1", "activity increase over dofetilide control, less the hit threshold": "52% (active)"},
      {"molecule": "O=C(c1c(O)c2ccccc2oc1=O)C1CCCCC1", "activity increase over dofetilide control, less the hit threshold": "-4%"},
      {"molecule": "O=c1[nH]c(=S)[nH]c2c1C(c1ccc(Br)cc1)c1c([nH]c(=S)[nH]c1=O)O2", "activity increase over dofetilide control, less the hit threshold": "-17%"}
    ]}
  ]
}
